Experimental findings from PubChem BioAssay (Tox21) are described below.

The nature of test [1]: qHTS assay to identify small molecule agonists of the hypoxia (HIF-1) signaling pathway - cell viability counter screen (AID 1224844; calls by dose curve; note: nearly all actives have a fitted effect of over 50% in size). In outline: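 HRE-bla ME-180; 0.5% dFBS; cpd 17 h, 37C, 5% CO2; CellTiter-Glo lum., 30 min RT, post-FRET read, same wells.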
Test [2] can be described thus: qHTS assay to identify small molecule agonists of H2AX (AID 1224845; active = well fitted activation curve with a large enough effect in the signal ratio in the repeat runs, not every such curve was filed as active; the % refers to the signal ratio). In outline: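 Wild-type CHO-K1 cells plated overnight, then exposed 3 hr at 37C to compounds at 15 concentrations (0.76% DMSO). Lysed, then HTRF anti-pH2AX(S139)-cryptate/anti-H2AX-d2 detection after 24 hr at room temperature; emissions 665 and 620 nm.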
Test [3] can be described thus: qHTS assay to identify small molecule agonists of the hypoxia (HIF-1) signaling pathway (AID 1224846; active = well fitted activation curve with a large enough effect in the signal ratio in the repeat runs, not every such curve was filed as active; the % refers to the signal ratio). In outline:
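Reporter induction in HRE-bla ME-180 cells is taken as agonism: cells sit 5 hrs after plating, receive compounds or DMSO only, incubate 17 hrs at 37C under 5% CO2, and are loaded with CCF4-AM for beta-lactamase FRET measurement.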

Test [4] in a line: qHTS assay to identify small molecule agonists of H2AX - cell viability counter screen (AID 1224847; calls by dose curve; note: nearly all actives have a fitted effect of over 30% in size; note: potency is the fitted concentration of half-maximal effect). The essentials: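 CHO-K1 cells plated overnight at 37C, then exposed 3 h at 37C to compounds at 15 concentrations (0.76% DMSO final). Viability by CellTiter-Glo luminescence after 30 min at room temperature.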
The nature of test [5]: qHTS assay to identify small molecule antagonists of the estrogen related receptor (ERR) signaling pathway from Tox21 library (AID 1224848). Note: nearly all actives have a fitted effect of over 50% in size. Note: potency is the fitted concentration of half-maximal effect. In outline: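 Tox21 10K compounds in DMSO tested for ERR pathway antagonism in NTP's ERR cell line; 18 h, 37 C exposure; ONE-Glo luminescence.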
The nature of test [6]: qHTS assay to identify small molecule agonists of the estrogen related receptor (ERR) signaling pathway from Tox21 library (AID 1224849; calls by dose curve; note: nearly all actives have a fitted effect of over 15% in size). To be noted: ERR reporter cell line, ONE-Glo luciferase, 18 h; at 92.4 µM (top of the series) unless noted. In outline:
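Tox21 compounds tested for ERR agonism in an NTP reporter cell line: 18 h treatment at 37 C, then ONE-Glo luminescence.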

The nature of test [7]: qHTS RealTime-Glo MT Cell Viability Assay in HepG2 cells - 24 hour (AID 1224867). Note: nearly all actives have a fitted effect of over 50% in size. The essentials: (§1)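 HepG2 suspension premixed with RealTime-Glo reagents is plated at 600 cells per well and left 5 h at 37 C/5% CO2. Compounds in DMSO then go in, and bioluminescence reflecting viable cell number is recorded over 40 h.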
A short description of test [8]: A CellTox Green Cytotoxicity Assay to monitor cytotoxicity in HEK293 cells - 0 hour (AID 1224869). Note: nearly all actives have a fitted effect of over 50% in size. In outline:
(§2)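 Tox21 screen in HEK293: membrane-impermeant cyanine dye fluoresces on binding dead-cell DNA; compound pinned 5 h post-seeding, plates held at 37 C, signal read repeatedly through 40 h.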

Test [9] can be described thus: qHTS RealTime-Glo MT Cell Viability Assay in HepG2 cells - 40 hour (AID 1224870). Note: nearly all actives have a fitted effect of over 50% in size. In outline:
(§3)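 HepG2 cells mixed with RealTime-Glo MT reagents (NanoLuc plus cell-permeant prosubstrate) were seeded at 600 cells/well, incubated 5 h at 37 C/5% CO2, then pinned with compounds in DMSO; nonlytic luminescence tracked viability during 40 h treatment.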

Test [10] in a line: A CellTox Green Cytotoxicity Assay to monitor cytotoxicity in HEK293 cells - 40 hour (AID 1224871). Note: nearly all actives have a fitted effect of over 45% in size. The essentials: as §2
Test [11] can be described thus: qHTS RealTime-Glo MT Cell Viability Assay in HepG2 cells - 8 hour (AID 1224873). Note: nearly all actives have a fitted effect of over 55% in size. In outline: as §3
The nature of test [12]: A CellTox Green Cytotoxicity Assay to monitor cytotoxicity in HEK293 cells - 24 hour (AID 1224875). Note: nearly all actives have a fitted effect of over 45% in size. The essentials:
as §2

Test [13] is described as follows: A CellTox Green Cytotoxicity Assay to monitor cytotoxicity in HepG2 cells - 16 hour (AID 1224876). Note: nearly all actives have a fitted effect of over 45% in size. The essentials:
(§4)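 Measurements at 0, 8, 16, 24, 32 and 40 h of treatment captured CellTox Green fluorescence in HepG2 cells that had been co-plated with reagent and preincubated 5 h at 37 C/5% CO2.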

Test [14] is described as follows: qHTS RealTime-Glo MT Cell Viability Assay in HepG2 cells - 32 hour (AID 1224877). Note: nearly all actives have a fitted effect of over 55% in size. In outline:
as §1

A short description of test [15]: A CellTox Green Cytotoxicity Assay to monitor cytotoxicity in HepG2 cells - 24 hour (AID 1224878). Note: nearly all actives have a fitted effect of over 45% in size. The essentials:
as §4

A short description of test [16]: A CellTox Green Cytotoxicity Assay to monitor cytotoxicity in HepG2 cells - 40 hour (AID 1224879). Note: nearly all actives have a fitted effect of over 40% in size. In outline:
as §4

The nature of test [17]: qHTS RealTime-Glo MT Cell Viability Assay in HEK293 cells - 0 hour (AID 1224880). In outline:
(§5)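 HEK293 + NanoLuc + prosubstrate, 600 cells/well; 5 h, 37 C/5% CO2; compound 23 nL in DMSO by pintool; 37 C; luminescence read at 0, 8, 16, 24, 32 and 40 h time points.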

A short description of test [18]: qHTS RealTime-Glo MT Cell Viability Assay in HEK293 cells - 32 hour (AID 1224868). Note: nearly all actives have a fitted effect of over 50% in size. Note: potency is the fitted concentration of half-maximal effect. The essentials:
(§6)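 Reads taken at 0, 8, 16, 24, 32 and 40 h from the same wells. HEK293 cells (600/well) carried RealTime-Glo reagents from seeding, with compound added after a 5 h settle at 37 C.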

Test [19] can be described thus: qHTS RealTime-Glo MT Cell Viability Assay in HEK293 cells - 16 hour (AID 1224872). Note: nearly all actives have a fitted effect of over 50% in size. Note: potency is the fitted concentration of half-maximal effect. The essentials:
as §6

Test [20] is described as follows: qHTS RealTime-Glo MT Cell Viability Assay in HEK293 cells - 40 hour (AID 1224874). Note: nearly all actives have a fitted effect of over 50% in size. Note: potency is the fitted concentration of half-maximal effect. To be noted: RealTime-Glo luminescence; max response: active compounds read low. In outline:
as §5

Unmarked numbers belong to inactive results. Inconclusive results are not listed. Activity calls are given as the source filed them. Unless noted, calls come from the whole dose curve; as a rule, active = well fitted curve in the direction sought with a large enough effect in the repeat runs; inconclusive = weak or mixed curves; inactive = no such curve, though single readings can be large; an effect the other way counts as inactive or inconclusive.
% is set by controls: 0 for no effect and ±100 for the full control effect.

For the molecule `CCCCOP(=O)(CCCC)OCCCC`, the Potency result in [1], in test [2], in test [4], in test [5], in [7] and in test [8] was “inactive” in each case. For the same molecule, the Potency result in test [9], in test [10], in test [11], in [12], in [13] and in test [14] was “inactive” in each case. The Potency entry in test [15], in test [16] and in [17] was “inactive” throughout. The molecule was called inactive in test [3]. Besides, in [6], the activity change, positive = activation was -2.44%.

Take `Oc1c(Cl)c(Cl)cc(Cl)c1Cl`: the Potency result in test [1], in test [2], in test [8], in test [9], in test [11] and in [14] was “inactive” throughout. Besides, the Potency result in test [15], in [16] and in test [17] was “inactive” each time. In test [3], the molecule was classed as inactive. The Potency in test [4] is 87.3 µM (active); in test [5], 37.5 µM (active); in test [18], 47.6 µM (active); in test [19], 47.6 µM (active); in test [20], 47.6 µM (active). In addition, in [6], the activity change, positive = activation is -59.9%.

For the molecule `CC(C)CBr`, the Potency result in test [1], in [2], in [4], in [5], in test [18] and in test [8] was “inactive” in each case. Further, the Potency result in test [9], in test [10], in test [19], in [11], in test [12] and in test [13] was “inactive” throughout. Further, the Potency result in test [14], in test [15], in [16] and in test [17] was “inactive” each time. Moreover, in test [3], the call was inactive. For the same molecule, in test [6], the activity change, positive = activation was 2.25%. In test [20], the max response is 0.766%.

As for `CCc1ccccc1C`, the Potency result in test [1], in [2], in test [4], in [5], in test [7] and in test [18] was “inactive” each time. For the same molecule, the Potency result in [8], in [9], in test [10], in test [19], in test [11] and in test [12] was “inactive” each time. For the same molecule, the Potency result in test [13], in [14], in test [15], in test [16] and in test [17] was “inactive” each time. Further, the molecule was classed as inactive in test [3]. For the same molecule, the activity change, positive = activation in test [6] is 0.837%. The max response in [20] was 0.859%.

For the molecule `ClCCN1CCOCC1`, the Potency result in test [1], in test [2], in test [4], in [5], in [7] and in [18] was “inactive” throughout. For the same molecule, the Potency result in [8], in test [9], in test [10], in [19], in test [11] and in test [12] was “inactive” in each case. Also, the Potency result in [13], in test [14], in test [15], in test [16] and in [17] was “inactive” throughout. In test [3], the result was inactive. Moreover, the activity change, positive = activation in [6] is -2.74%. For the same molecule, the max response in test [20] is -16.3%.

`COP(=O)(CCC(=O)NCO)OC`: the Potency entry in [1], in test [2], in [4], in test [5], in test [7] and in test [18] was “inactive” throughout. Moreover, the Potency entry in [9], in test [10], in test [19], in test [11], in test [12] and in [13] was “inactive” in each case. The Potency entry in test [14], in test [15], in test [16] and in [17] was “inactive” in each case. Also, the result in test [3] was inactive. Besides, the activity change, positive = activation in test [6] was 3.27%. Moreover, the max response in test [20] is 14%.

`N#Cc1ccccc1N`: the Potency result in [1], in [2], in test [4], in [7], in test [18] and in [8] was “inactive” in each case. For the same molecule, the Potency result in test [9], in test [10], in [19], in test [11], in test [12] and in [14] was “inactive” throughout. Moreover, the Potency entry in test [15], in [16] and in [17] was “inactive” in each case. Besides, the result in [3] was inactive. For the same molecule, in [6], the activity change, positive = activation is -12.6%. Moreover, the max response in test [20] is 0.901%.
